Data taken from the supplement of paper PMC12819154, “High-throughput peptide-centric local stability assay extends protein–ligand identification to membrane proteins, tissues and bacteria” (Nature Structural & Molecular Biology, 2025).

What follows are targets tested with CN[C@@H]1C[C@H]2O[C@@](C)([C@@H]1OC)n1c3ccccc3c3c4c(c5c6ccccc6n2c5c31)C(=O)NC4 [staurosporine] (assay: log2 fold change of tryptic peptide abundance, ligand vs vehicle (limited proteolysis) (log2 ratio); higher = more trypsin-susceptible (destabilized)). Details: ligand concentration: 20 uM; sample: K562 cleared lysate; digestion: 4 min, 22 C (HT-PELSA RT4min, Orbitrap Astral).

UniProt Q8NEB9, sequence (Q8NEB9 whole entry): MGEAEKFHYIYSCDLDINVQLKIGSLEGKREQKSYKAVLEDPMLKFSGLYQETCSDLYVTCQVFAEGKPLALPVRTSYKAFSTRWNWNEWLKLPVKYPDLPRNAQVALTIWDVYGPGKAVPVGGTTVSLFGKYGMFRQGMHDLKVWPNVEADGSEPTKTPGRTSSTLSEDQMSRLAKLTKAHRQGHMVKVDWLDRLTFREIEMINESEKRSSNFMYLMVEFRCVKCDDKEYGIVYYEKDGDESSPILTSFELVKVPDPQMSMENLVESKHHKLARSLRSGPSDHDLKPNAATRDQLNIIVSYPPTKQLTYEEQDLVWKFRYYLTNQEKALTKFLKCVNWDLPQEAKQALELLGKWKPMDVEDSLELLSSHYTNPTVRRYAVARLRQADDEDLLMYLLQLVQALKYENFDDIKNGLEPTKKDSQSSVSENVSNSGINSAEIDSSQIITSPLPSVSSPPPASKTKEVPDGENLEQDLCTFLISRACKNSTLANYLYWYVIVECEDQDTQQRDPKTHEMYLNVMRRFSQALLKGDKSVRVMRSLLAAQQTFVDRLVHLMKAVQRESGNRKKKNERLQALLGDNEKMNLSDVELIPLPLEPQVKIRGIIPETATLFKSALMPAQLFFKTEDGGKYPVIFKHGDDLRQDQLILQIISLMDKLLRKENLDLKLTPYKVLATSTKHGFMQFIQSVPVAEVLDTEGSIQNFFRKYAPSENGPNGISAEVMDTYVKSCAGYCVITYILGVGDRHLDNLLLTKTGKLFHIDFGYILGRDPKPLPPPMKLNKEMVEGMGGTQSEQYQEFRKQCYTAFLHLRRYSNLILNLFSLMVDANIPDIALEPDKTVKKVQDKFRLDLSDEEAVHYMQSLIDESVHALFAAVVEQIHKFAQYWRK
UniProt P10398, sequence (P10398 whole entry): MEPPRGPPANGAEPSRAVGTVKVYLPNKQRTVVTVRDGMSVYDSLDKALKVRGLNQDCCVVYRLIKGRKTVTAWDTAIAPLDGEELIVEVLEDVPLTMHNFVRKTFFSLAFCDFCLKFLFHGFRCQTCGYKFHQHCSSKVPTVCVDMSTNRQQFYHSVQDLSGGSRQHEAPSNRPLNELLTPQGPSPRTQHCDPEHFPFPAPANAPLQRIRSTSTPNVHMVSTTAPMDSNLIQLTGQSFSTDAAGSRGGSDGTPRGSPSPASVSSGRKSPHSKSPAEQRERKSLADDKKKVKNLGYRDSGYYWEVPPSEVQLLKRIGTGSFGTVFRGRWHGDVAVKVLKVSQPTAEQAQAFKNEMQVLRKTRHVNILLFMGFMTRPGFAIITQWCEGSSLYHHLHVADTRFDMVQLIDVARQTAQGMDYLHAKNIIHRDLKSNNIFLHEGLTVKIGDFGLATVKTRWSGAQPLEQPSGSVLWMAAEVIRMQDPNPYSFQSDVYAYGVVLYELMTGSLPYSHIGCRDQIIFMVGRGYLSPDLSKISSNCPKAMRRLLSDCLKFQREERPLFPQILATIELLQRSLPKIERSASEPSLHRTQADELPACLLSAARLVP
UniProt O75153, sequence (O75153 whole entry): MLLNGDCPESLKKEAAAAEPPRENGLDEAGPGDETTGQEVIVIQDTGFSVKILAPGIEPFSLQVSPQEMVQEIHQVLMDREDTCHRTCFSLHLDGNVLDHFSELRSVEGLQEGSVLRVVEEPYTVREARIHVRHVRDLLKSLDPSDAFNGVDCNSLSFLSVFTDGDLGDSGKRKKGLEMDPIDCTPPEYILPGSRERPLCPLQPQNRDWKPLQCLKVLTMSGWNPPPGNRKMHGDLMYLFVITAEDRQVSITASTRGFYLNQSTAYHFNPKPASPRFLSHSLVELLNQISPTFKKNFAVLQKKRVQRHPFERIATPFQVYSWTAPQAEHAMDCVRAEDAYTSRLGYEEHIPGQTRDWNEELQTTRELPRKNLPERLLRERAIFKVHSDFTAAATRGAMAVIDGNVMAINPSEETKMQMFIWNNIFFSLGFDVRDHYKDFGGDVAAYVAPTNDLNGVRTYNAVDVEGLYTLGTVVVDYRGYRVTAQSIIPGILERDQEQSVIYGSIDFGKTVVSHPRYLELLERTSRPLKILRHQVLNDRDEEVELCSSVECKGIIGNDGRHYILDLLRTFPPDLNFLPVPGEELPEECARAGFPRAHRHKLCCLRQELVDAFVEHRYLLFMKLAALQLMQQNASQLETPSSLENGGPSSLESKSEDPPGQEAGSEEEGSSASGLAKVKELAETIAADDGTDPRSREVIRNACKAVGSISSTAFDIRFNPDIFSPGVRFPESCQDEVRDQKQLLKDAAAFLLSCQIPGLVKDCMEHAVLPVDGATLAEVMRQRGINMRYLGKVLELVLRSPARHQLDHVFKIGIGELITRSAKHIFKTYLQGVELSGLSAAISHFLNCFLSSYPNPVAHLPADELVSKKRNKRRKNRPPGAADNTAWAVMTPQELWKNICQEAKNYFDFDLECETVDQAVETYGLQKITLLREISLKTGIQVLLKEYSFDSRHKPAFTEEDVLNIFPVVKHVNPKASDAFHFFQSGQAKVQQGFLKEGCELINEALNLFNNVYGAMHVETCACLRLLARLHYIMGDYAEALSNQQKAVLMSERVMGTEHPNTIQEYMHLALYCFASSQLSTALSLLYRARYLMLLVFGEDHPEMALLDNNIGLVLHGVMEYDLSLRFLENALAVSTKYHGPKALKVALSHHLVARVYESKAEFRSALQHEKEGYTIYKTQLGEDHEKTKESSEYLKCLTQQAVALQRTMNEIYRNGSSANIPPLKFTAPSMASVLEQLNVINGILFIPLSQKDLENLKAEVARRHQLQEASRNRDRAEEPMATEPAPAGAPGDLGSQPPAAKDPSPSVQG
UniProt Q9H2K8, sequence (Q9H2K8 whole entry, looked up): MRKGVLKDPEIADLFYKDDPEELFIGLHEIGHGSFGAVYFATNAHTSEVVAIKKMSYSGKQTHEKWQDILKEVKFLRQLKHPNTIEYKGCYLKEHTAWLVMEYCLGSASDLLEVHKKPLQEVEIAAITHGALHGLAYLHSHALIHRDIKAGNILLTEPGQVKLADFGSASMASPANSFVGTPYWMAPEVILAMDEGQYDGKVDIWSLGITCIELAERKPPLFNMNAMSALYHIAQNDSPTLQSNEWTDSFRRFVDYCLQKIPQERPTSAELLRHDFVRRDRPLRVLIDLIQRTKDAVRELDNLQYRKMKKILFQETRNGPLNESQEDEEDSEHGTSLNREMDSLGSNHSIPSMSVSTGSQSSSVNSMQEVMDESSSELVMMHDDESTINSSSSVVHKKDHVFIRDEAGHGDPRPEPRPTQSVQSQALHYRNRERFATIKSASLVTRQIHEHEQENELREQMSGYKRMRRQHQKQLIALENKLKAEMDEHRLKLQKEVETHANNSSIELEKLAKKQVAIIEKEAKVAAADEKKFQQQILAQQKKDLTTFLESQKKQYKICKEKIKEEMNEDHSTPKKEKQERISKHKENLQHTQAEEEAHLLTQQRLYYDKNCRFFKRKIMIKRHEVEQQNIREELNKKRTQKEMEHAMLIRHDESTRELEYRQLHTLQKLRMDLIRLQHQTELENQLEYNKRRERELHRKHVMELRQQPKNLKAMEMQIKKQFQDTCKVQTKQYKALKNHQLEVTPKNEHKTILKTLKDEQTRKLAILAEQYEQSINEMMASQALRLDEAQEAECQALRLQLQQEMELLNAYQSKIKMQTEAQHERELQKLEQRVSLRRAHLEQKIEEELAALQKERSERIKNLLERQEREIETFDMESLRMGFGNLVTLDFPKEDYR
UniProt Q9Y606, sequence (Q9Y606 whole entry): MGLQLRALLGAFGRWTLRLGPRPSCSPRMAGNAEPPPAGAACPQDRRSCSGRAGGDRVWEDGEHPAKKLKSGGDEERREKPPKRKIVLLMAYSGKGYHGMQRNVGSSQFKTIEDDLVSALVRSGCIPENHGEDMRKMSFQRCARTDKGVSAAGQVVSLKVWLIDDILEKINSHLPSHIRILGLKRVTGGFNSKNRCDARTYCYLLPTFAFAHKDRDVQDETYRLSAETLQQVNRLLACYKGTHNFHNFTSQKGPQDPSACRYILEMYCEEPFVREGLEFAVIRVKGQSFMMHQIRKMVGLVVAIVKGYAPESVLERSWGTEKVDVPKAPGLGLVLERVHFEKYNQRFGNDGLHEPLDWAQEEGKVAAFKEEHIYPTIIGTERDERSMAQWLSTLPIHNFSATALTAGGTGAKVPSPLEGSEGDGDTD
UniProt Q96G28, sequence (Q96G28 whole entry): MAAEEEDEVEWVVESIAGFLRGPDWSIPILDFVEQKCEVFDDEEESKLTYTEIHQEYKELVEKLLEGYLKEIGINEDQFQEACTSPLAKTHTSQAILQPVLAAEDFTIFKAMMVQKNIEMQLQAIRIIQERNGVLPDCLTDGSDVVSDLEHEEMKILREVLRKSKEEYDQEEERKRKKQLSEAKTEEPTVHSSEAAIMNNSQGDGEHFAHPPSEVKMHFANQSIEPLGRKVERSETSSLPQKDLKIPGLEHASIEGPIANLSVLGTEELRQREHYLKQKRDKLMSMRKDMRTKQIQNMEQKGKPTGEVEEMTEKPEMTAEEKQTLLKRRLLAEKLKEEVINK
UniProt P19784, sequence (P19784 whole entry, looked up): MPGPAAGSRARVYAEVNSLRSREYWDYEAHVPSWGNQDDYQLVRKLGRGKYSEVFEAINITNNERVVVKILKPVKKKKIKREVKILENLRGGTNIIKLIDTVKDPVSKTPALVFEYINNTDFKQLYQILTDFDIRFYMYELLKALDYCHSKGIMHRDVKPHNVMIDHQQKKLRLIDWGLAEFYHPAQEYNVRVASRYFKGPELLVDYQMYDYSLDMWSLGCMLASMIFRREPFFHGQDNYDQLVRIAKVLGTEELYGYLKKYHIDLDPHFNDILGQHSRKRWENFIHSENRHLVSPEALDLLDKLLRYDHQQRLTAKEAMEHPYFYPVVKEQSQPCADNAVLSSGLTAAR
UniProt Q8TAC1, sequence (Q8TAC1 whole entry): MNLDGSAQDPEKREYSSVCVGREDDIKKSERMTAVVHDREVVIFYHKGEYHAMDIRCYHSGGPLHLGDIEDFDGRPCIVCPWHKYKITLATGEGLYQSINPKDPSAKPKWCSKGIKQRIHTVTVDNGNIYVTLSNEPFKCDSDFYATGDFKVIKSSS

Row | Target | log2 fold change
1 | TAOK3 (peptide sequence: VLIDLIQR, peptide start residue: 285) (UniProt Q9H2K8) | -1.49
2 | UniProt Q96G28 (peptide sequence: NIEMQLQAIR, peptide start residue: 117) | 0.282
3 | UniProt O75582 (peptide sequence: VGIENFELLK, peptide start residue: 44) | -0.481
4 | GALE (peptide sequence: MCEDLWR, peptide start residue: 329) (UniProt Q14376) | 0.379
5 | XRCC6 (peptide sequence: LGSLVDEFK, peptide start residue: 518) (UniProt P12956) | -0.499
6 | TROAP (peptide sequence: SCLTAIHCFHEAR, peptide start residue: 717) (UniProt Q12815) | 1.24
7 | DCUN1D4 (peptide sequence: YAFDFAR, peptide start residue: 144) (UniProt Q92564) | 1.53
8 | UniProt P06493 (peptide sequence: HPNIVSLQDVLMQDSR, peptide start residue: 60) | -1.19
9 | UniProt Q8NEB9 (peptide sequence: SALMPAQLFFK, peptide start residue: 614) | -0.384
10 | GART (peptide sequence: GDTVATLSER, peptide start residue: 966) (UniProt P22102) | 0.425
11 | MASTL (peptide sequence: IAVPKPPSIEEFSIVKPISR, peptide start residue: 24) (UniProt Q96GX5) | -1.05
12 | SLK (peptide sequence: LADFGVSAK, peptide start residue: 171) (UniProt Q9H2G2) | -3.91
13 | UniProt O75153 (peptide sequence: VVEEPYTVR, peptide start residue: 118) | 0.461
14 | CCNB2 (peptide sequence: VAAAASCLSQK, peptide start residue: 308) (UniProt O95067) | -1.57
15 | GTSE1 (peptide sequence: SIPGAAEKPK, peptide start residue: 228) (UniProt Q9NYZ3) | 0.58
16 | PMPCA (peptide sequence: LYLNVLNR, peptide start residue: 363) (UniProt Q10713) | -0.407
17 | BCR (peptide sequence: RAAQAPDGASEPR, peptide start residue: 79) (UniProt P11274) | 0.577
18 | RPS6KA2 (peptide sequence: ADPSQFELLK, peptide start residue: 63) (UniProt Q15349) | -1
19 | QDPR (peptide sequence: EGGLLTLAGAK, peptide start residue: 128) (UniProt P09417) | 0.635

Row | Target | log2 fold change
20 | UniProt P51812 (peptide sequence: DILVEVNHPFIVK, peptide start residue: 120) | -0.86
21 | SRM (peptide sequence: AAFVLPEFAR, peptide start residue: 286) (UniProt P19623) | 0.362
22 | OSBPL6 (peptide sequence: NFVFWQDIR, peptide start residue: 687) (UniProt Q9BZF3) | -1.81
23 | RPL18A (peptide sequence: ARAHSIQIMKVEEIAASK, peptide start residue: 119) (UniProt Q02543) | 0.524
24 | USP28 (peptide sequence: FVDPSAALDLLK, peptide start residue: 232) (UniProt Q96RU2) | 0.578
25 | RIPK2 (peptide sequence: KTEYPDVAWPLR, peptide start residue: 110) (UniProt O43353) | -0.494
26 | RFESD (peptide sequence: EYSSVCVGREDDIK, peptide start residue: 14) (UniProt Q8TAC1) | 0.768
27 | RIPK1 (peptide sequence: IADLGLASFK, peptide start residue: 154) (UniProt Q13546) | -0.814
28 | TOP2A (peptide sequence: GESDDFHMDFDSAVAPR, peptide start residue: 1493) (UniProt P11388) | -0.599
29 | PUS1 (peptide sequence: GYAPESVLER, peptide start residue: 307) (UniProt Q9Y606) | -0.403
30 | XRCC5 (peptide sequence: VDEEQMK, peptide start residue: 326) (UniProt P13010) | -0.825
31 | UniProt O75170 (peptide sequence: ILEAWEANDHTQAAGGMR, peptide start residue: 456) | -0.977
32 | MOB2 (peptide sequence: ITDFQFK, peptide start residue: 35) (UniProt Q70IA6) | 0.834
33 | EIF2B1 (peptide sequence: VAQTGQDLK, peptide start residue: 259) (UniProt Q14232) | 0.366
34 | UniProt P19784 (peptide sequence: HLVSPEALDLLDKLLR, peptide start residue: 292) | -2.25
35 | ARAF (peptide sequence: IGTGSFGTVFR, peptide start residue: 316) (UniProt P10398) | 0.439
36 | SGK3 (peptide sequence: FYAAEIASALGYLHSIK, peptide start residue: 265) (UniProt Q96BR1) | -1.54
37 | UniProt P62995 (peptide sequence: SPSPYYSR, peptide start residue: 264) | 1.31
